Experimental findings from PubChem BioAssay are described below.

Several values for one entry are separate records, joined by “and”; a condition that tells them apart may be missing. Equal entries are not always repeated. Activity calls are given as the source filed them.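 How the source made its calls, unless noted: active means inhibition at or above 50% relative to wild type and mutant plate controls; inactive means inhibition below 50%.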

Experiment [1] is described as follows: inhibitors of TNFa-induced NFkB p65 translocation, primary screen, imaging, HUVEC, MLSMR starter and 10KST1 sets (AID 438;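 active means inhibition above 20% together with a positive visual image hit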;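 further: compound added about 3h40 before a 20 min TNFalpha stimulation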;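 on inhibition: signal is the nuclear over cytoplasmic p65 intensity ratio per well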). Particulars: HUVEC TNFa-induced p65 nuclear translocation; cell count: measured here: nuclei count (cytotoxicity indicator), at 2.08 µM; inhibition: at 2 µM, stronger effect = higher value, 0% TNFa-plus-vehicle, 100% no-TNFa wells.
Experiment [2] can be described thus: reduction of polyQ htt aggregates in cells – imaging, exon1htt(103Q)mCFP cells, high-content imaging, primary screen (AID 483;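 active means visual image review flags a hit and inhibition of aggregation exceeds 20%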;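 further: compound exposure lasted 3 days before fixation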;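 on nuclei count: percent of the per-plate median nuclei count of sample wells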). As to conditions: exon1htt(103Q)mCFP cell line, aggregate imaging, at 2 µM; inhibition of aggregation: stronger effect = higher value; nuclei count: measured here: cell count, toxicity.
Experiment [3] is described as follows: endothelial E-selectin expression blockers – imaging, HUVEC, immunofluorescence, MLSMR starter and 10KST1 sets, primary screen (AID 487;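 active means visually confirmed hit in the image check and inhibition above 20%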;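 on inhibition: signal is fraction of cell area covered by stained E-selectin grains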;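 on nuclei count: 100% = median nuclei count of all wells on the same plate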). As to conditions: HUVEC TNFalpha-induced E-selectin immunofluorescence imaging, at 2 µM; inhibition: stronger effect = higher value; nuclei count: measured here: cell number, toxicity.
The nature of experiment [4]: Primary imaging screen for DUSP6 inhibitors that restore phospho-Erk in transfected HeLa cells, chemical complementation (AID 609;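 active means compounds giving at least 50% inhibition in the cell-based MKP-3 phosphatase rescue imaging test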;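 on inhibition: phospho-Erk level distribution per well compared with pooled transfected vehicle control wells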). Particulars: HeLa MKP-3 transfected, phospho-Erk imaging KS statistic, at 10 µM, cells stimulated with TPA for 15 min.
Experiment [5] concerns the target Dual specificity protein phosphatase 6 (Homo sapiens) (UniProt Q16828). The experiment is described as above. Particulars: HeLa MKP-3 transfected, phospho-Erk imaging KS statistic; at 10 µM; stronger effect = higher value; cells stimulated with TPA for 15 min.
Experiment [6] concerns the target Voltage-gated potassium channel subunit beta-2 (Rattus norvegicus) (UniProt P62483). Put plainly: inhibitors of rat Kvbeta2 reductase activity – biochemical, NADPH fluorescence, primary screen (AID 622;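 active means fluorescence slope higher than the sample average by over 3 SD, cut at about -0.22 in these data, passing the limit was not always enough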;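 further: slope of raw intensity against log time taken from 70 to 1610 s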). Particulars: recombinant KvBeta, 4-cyanobenzaldehyde reduction, at 10 µM, stronger effect = higher value.
Experiment [7] shares this target. In words: enhancers of rat Kvbeta2 NADPH turnover – biochemical, NADPH fluorescence, primary screen (AID 623;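 active means NADPH fluorescence slope more negative than the mean of all samples by about 3 SD, 99.7% confidence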;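 further: fluorescence intensity change per second fitted from 20 to 320 s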). As to conditions: Recombinant KvBeta, NADPH fluorescence decrease slope, 10 min; at 10 µM; stronger effect = lower value.
The target of experiment [8] is Alpha-2C adrenergic receptor (Homo sapiens) (UniProt P18825). In words: compounds altering alpha2C-coupled GIRK flux – cell-based, HEK293 alpha2C/GIRK1/2, thallium flux, primary screen (AID 624;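 active means fluorescence slope after compound addition differing from the mean of all screened samples at 99.7% confidence, in either direction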;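 further: slope of fluorescence ratio to pre-addition baseline per second over 15 to 24 s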). Particulars: thallium flux BTC fluorescence, at 10 µM, actives lie on both sides.
Experiment [9] can be described thus: inhibitors of larval lipid processing in zebrafish, primary screen, whole organism, PED6 fluorescence, gall bladder and intestine (AID 686;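 active means a full or partial loss of lipid-probe fluorescence in the fish gall bladder, intestine or both, judged by eye; inactive means no fluorescence loss, or compound toxic to the fish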;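 further: larvae 5 to 7 days old with five fish per well; signal comes from phospholipase A2 cleavage of quenched PED6 carried via bile; overnight exposure to compound and PED6 before scoring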). As to conditions: Zebrafish larvae PED6 lipid processing, fluorescence scoring; screened at 20 µM (by protocol).
Experiment [10] can be described thus: loss of swimming-algae plug formation – whole organism, Chlamydomonas reinhardtii, WT vs cilia-less mutant, absorbance, 96-well, primary screen (AID 463189).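 Further: 0% = wild type cc124 cells in DMSO and 100% = ciliumless bld1 mutant cells.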 As to conditions: Chlamydomonas reinhardtii gravitaxis, OD600 absorbance, 2 days; at 10 µM; stronger effect = higher value.
Experiment [11] in a line: blockers of RIG-like receptor reporter activation – cell-based, Sendai virus stimulus, luciferase, 10K MLSCN set, TLR/RLR signaling modifier project, primary screen (AID 602276;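 active means inhibition at or above 50% at 10 µM; inactive means inhibition below 50%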;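 further: firefly luciferase from ISG56 promoter only with Renilla not read in this screen; 0% = Sendai virus plus DMSO and 100% = medium plus DMSO without virus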). As to conditions: HEK293 RL24 IRF3 luciferase reporter, at 10 µM, stronger effect = higher value. For orientation: In a reporter assay the amount or activity of a reporter protein is the signal.
Experiment [12] can be described thus: TLR3 IRF3 reporter activation blockers – cell-based, poly I:C stimulus, luciferase, 10K MLSCN set, primary screen (AID 602277;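 active means inhibition of the reporter signal at or above 50%; inactive means inhibition below 50%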). Particulars: HEK293-TLR3 RL24 IRF3 luciferase reporter, at 10 µM, stronger effect = higher value.
The mark [13] stands for this setting: measured here: cell density z-score.
[14] abbreviates: measured here: nuclear c-Myc green intensity z-score.
The mark [15] stands for this setting: measured here: nuclear pErk red intensity z-score, stronger effect = higher value.

Sequence of Voltage-gated potassium channel subunit beta-2 (Rattus norvegicus) (P62483 whole entry, looked up): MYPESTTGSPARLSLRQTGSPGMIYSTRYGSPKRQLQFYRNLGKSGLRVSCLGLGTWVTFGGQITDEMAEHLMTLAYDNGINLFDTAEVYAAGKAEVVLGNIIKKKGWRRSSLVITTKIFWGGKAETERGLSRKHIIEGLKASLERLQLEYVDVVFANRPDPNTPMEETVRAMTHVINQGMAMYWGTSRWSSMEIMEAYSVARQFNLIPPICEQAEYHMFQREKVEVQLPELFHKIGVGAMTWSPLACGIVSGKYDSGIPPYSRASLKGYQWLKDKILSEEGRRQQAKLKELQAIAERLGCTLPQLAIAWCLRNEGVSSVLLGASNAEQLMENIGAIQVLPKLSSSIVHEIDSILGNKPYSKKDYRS
Sequence of Alpha-2C adrenergic receptor (Homo sapiens) (P18825 whole entry, looked up): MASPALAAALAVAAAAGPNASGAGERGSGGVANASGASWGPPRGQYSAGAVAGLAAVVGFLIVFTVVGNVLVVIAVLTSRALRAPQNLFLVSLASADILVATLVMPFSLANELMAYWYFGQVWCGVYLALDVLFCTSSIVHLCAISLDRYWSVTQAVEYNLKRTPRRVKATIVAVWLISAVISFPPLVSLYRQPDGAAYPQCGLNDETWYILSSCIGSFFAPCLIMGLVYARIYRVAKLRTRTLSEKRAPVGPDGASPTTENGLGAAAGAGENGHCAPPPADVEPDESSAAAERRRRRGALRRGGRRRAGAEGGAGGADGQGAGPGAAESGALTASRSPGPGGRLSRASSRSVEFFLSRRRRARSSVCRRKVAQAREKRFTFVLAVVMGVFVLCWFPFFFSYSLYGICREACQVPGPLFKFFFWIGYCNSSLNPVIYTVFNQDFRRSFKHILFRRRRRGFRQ
Sequence of Dual specificity protein phosphatase 6 (Homo sapiens) (Q16828 whole entry, looked up): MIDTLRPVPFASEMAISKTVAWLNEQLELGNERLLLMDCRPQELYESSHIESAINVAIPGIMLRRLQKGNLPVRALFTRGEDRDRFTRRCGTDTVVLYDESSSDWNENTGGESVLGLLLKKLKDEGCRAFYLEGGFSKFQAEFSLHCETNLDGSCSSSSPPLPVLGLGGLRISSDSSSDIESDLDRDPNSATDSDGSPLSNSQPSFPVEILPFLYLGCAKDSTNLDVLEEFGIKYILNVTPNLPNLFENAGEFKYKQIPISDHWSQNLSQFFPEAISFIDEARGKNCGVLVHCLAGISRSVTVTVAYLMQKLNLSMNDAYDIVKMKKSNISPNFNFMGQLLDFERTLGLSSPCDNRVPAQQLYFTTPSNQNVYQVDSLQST

One may read the inhibition as the change of the read-out against control, counted positive when it falls. Regarding `O=C(C1=C(O)C(=O)N(c2ncccn2)C1c1cccc(Cl)c1)c1ccco1` (stereo not given), the cell count in [1] came out at 454. Besides, the inhibition in experiment [1] was -2.1% (inactive); in [3], -61.9% (inactive); in [5], -4.7% (inactive); in [10] it was 3.84% (inactive); in experiment [11] it was 11% (inactive); in experiment [12], 1.21% (inactive). For the same molecule, the inhibition of aggregation in experiment [2] was 23.5% (inactive). The nuclei count came to 97.7% in [2] and 138% in [3]. The z-score was 0.991 in experiment [4] (setting [13]), -0.348 in [4] (setting [14]) and 0.185 in experiment [4] (setting [15]). The fluorescence slope in experiment [6] is -0.349 (inactive). In [7], the NADPH fluorescence slope was -2.5e-05 (inactive). In [8], the slope is 0.00586 (inactive). Besides, the outcome in experiment [9] was inactive.

On to `O=C(O)CCc1cc(I)c(Oc2ccc(O)c(I)c2)c(I)c1`, for which, in experiment [1], the cell count stood at 623. For the same molecule, the inhibition in experiment [1] is -9.5% (inactive); in [3] it was -120% (inactive); in experiment [5], 9.37% (inactive); in [10], 3.29% (inactive); in experiment [11], 21.3% (inactive); in [12], 34.6% (inactive). In experiment [2], the inhibition of aggregation is -4.4% (inactive). Further, the nuclei count in experiment [2] came out at 107%; in [3], 127%. Besides, the results for the z-score in [4] (setting [13]), in experiment [4] (setting [14]) and in experiment [4] (setting [15]) were 1.17, -0.143 and 0.645, respectively. Further, the fluorescence slope in experiment [6] is -0.522 (inactive). Further, the NADPH fluorescence slope in experiment [7] is -5.4e-05 (inactive). The slope in experiment [8] was 0.00395 (inactive). In addition, the outcome in [9] was inactive.

`N[C@@H](Cc1ccc(O)c(I)c1)C(=O)O`: the cell count in [1] came out at 525. Besides, the inhibition in [1] was 0.1% (inactive); in experiment [3] it was -11.6% (inactive); in experiment [5] it was -4.44% (inactive); in experiment [10], 0.129% (inactive) and -19.2% (inactive); in experiment [11], 9.28% (inactive); in experiment [12], 24.3% (inactive). Besides, in experiment [2], the inhibition of aggregation is 1.7% (inactive). The nuclei count was determined as 92.3% in experiment [2] and 110% in experiment [3]. Also, the z-score in [4] (setting [13]) is -0.528; in experiment [4] (setting [14]), -0.732; in experiment [4] (setting [15]), -0.19. Further, the fluorescence slope in experiment [6] is -0.463 (inactive). In addition, in [7], the NADPH fluorescence slope is 3e-05 (inactive). The slope in experiment [8] is 0.00503 (inactive). Moreover, the molecule was classed as inactive in experiment [9].

As to `C[C@]12C=CC(=O)C=C1CC[C@@H]1[C@@H]2[C@@H](O)C[C@@]2(C)[C@H]1CC[C@]2(O)C(=O)COC(=O)CCC(=O)O`, the cell count in experiment [1] came out at 671. Also, the inhibition in experiment [1] was -6.3% (inactive); in [3] it was -27.3% (inactive); in experiment [5], 19.2% (inactive); in experiment [10] it was 15.8% (inactive); in experiment [11] it was 6.58% (inactive); in [12] it was 46.6% (inactive). Also, the inhibition of aggregation in experiment [2] was 6.5% (inactive). For the same molecule, the values for the nuclei count in experiment [2] and in experiment [3] were 85.8% and 120%, respectively. The z-score in experiment [4] (setting [13]) is 1.3; in experiment [4] (setting [14]), 0.17; in [4] (setting [15]), -0.0671. The fluorescence slope in experiment [6] is -0.471 (inactive). Moreover, the NADPH fluorescence slope in [7] was -8e-05 (inactive). In experiment [8], the slope was 0.00574 (inactive). In addition, the outcome in experiment [9] was inactive.

In the case of `Nc1nc(Cl)nc2c1ncn2[C@@H]1O[C@H](CO)[C@@H](O)[C@H]1O`, the cell count in experiment [1] turned out to be 493. The inhibition in experiment [1] was -14.6% (inactive); in [3], -20.3% (inactive); in [5], 7.39% (inactive); in experiment [10], 13% (inactive); in experiment [11], 16.8% (inactive); in [12], 39% (inactive). Further, the inhibition of aggregation in experiment [2] is 16.9% (inactive). Besides, the nuclei count is 88.7% in [2] and 117% in [3]. Besides, the z-score was 0.919 in [4] (setting [13]), 0.297 in experiment [4] (setting [14]) and -0.425 in experiment [4] (setting [15]). The fluorescence slope in experiment [6] was -0.439 (inactive). Also, the NADPH fluorescence slope in experiment [7] was 2.4e-05 (inactive). Besides, the slope in experiment [8] is 0.00614 (inactive). The outcome in experiment [9] was inactive.
